Screens (PubChem BioAssay)
D1 antagonist: blocks dopamine activation of the human D1 receptor; P21728; HEK293 TREx D1 cells, calcium flux, dopamine EC80; stronger effect = lower value; activity change, negative = inhibition, % at 10 µM; hit rate 3.2% among 360,000; in the data active = activity change below about -30%; note: % is set by controls: 0 for no effect and ±100 for the full control effect
Target sequence (P21728 whole entry, looked up): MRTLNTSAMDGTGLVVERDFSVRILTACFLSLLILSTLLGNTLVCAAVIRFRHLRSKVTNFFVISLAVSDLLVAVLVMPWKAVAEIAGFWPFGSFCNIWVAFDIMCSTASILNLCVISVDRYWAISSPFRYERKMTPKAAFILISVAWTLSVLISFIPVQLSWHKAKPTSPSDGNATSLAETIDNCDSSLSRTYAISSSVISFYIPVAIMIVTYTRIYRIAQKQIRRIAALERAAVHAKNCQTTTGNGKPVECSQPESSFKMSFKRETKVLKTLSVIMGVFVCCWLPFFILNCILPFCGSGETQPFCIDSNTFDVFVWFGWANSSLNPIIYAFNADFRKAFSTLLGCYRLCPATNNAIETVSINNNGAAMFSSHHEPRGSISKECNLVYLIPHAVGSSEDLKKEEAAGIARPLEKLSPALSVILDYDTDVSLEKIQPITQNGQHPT
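Antagonism measured as reduced calcium response to an EC80 dopamine addition following 180 s compound pre-read; cells were inducible HEK293 Trex D1 plated overnight at 30 C, read kinetically at 1 cycle/sec.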
D1 agonist: human D1 receptor agonism | AID 504660 | hit rate 1% among 360,000 | activation, % at 2 µM | HEK293 T-REx D1 cells, calcium flux, agonist mode; note: 0% is about no effect
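Tetracycline-induced HEK293 TREx D1 cells, force-coupled to calcium signalling, were dye-loaded with a no-wash calcium kit. Compound was pin-added after a 10 s baseline. Fluorescence was read kinetically at 1 cycle/s for 180 s, with calcium rises flagged as agonism.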
D1 potentiator: enhances dopamine response at the human D1 receptor | HEK293 TREx D1 cells, calcium flux, dopamine EC20 potentiation | potentiation, % at 10 µM | hit rate 0.036% among 360,000; in the data active = potentiation above about 30%; note: 0% is about no effect
TRHR ag: TRH receptor (human) agonism | AID 493084 | hit rate 0.18% among 360,000 | activation, % at 2 µM | TRHR cells, calcium flux fluo-8, FDSS agonist mode | P34981; note: 0% is about no effect
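Agonist-mode FDSS calcium read (Ex 480/Em 530, 1 s cycles) in 1536-well TRHR cells with fluo-8 dye, after 10-cycle baseline and 23 nL compound addition; TRH at EC20 (10 nM final) added afterwards for the enhancer phase.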
TRHR PAM: allosterically enhances the human TRH receptor. P34981. TRHR cells, fluo-8 calcium fluorescence, EC20 TRH enhancement. enhancement, % at 2 µM. hit rate 0.66% among 360,000. AID 493056; in the data active = enhancement above about 30%; note: 0% is about no effect
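TRHR-expressing cells loaded with fluo-8 calcium dye were read kinetically (ex 480/em 530) during compound addition, then stimulated with an EC20 of TRH (10 nM final). Enhancement of the Gq-mediated intracellular calcium response was scored.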
* hit, by the source's call. Rows were chosen to be rich in hits. Some 4.7% of all compounds tested hit in one or more screens of this group. Cut-off read from the data, not from the text of the source, unless noted: active = activation above about 30%; inactive = the rest.

CC(=O)c1c(Cl)nc2cccc3c2c1-c1ccccc1C3=O was read as D1 antagonist 6.8, D1 agonist 6.5, D1 potentiator 2.0, TRHR ag -0.1 and TRHR PAM 34.3*.
c1coc(CNc2ncnc3nc[nH]c23)c1 was read as D1 antagonist 0.5, D1 agonist 2.9, D1 potentiator 0.3, TRHR ag 0.6 and TRHR PAM -0.4.
Brc1ccc2[nH]ncc2c1 was read as D1 antagonist -31.9*, D1 agonist 2.4, D1 potentiator -6.1, TRHR ag 0.1 and TRHR PAM 5.8.
For COc1cccc(NC(=O)CN(C)C(=O)Cn2c(=O)oc3ccccc32)c1 the results were D1 antagonist -2.4, D1 agonist 1.0, D1 potentiator 4.6, TRHR ag 0.0 and TRHR PAM 1.8.
CCOC(=O)c1[nH]c(C)c(C(=O)OCC(=O)NCc2ccc(OC)cc2)c1C was read as D1 antagonist -24.9, D1 agonist 0.9, D1 potentiator 0.8, TRHR ag -0.8 and TRHR PAM -2.4.
Screening CCCC(=O)Nc1ccc2nc(SCC(=O)Nc3ccc(N4CCOCC4)c(Cl)c3)sc2c1 returned D1 antagonist -18.1, D1 agonist 2.4, D1 potentiator 0.1, TRHR ag -0.8 and TRHR PAM 12.8.
Screening O=C1c2cccc3c(N4CCCCC4)ccc(c23)C(=O)N1c1ccc(O)cc1 returned D1 antagonist 19.6, D1 agonist 359.0*, D1 potentiator -2.8, TRHR ag 133.5* and TRHR PAM -5.6.
COc1ccc(NC(=O)C2CCN(S(=O)(=O)c3cn(C)cn3)CC2)cc1Cl was read as D1 antagonist 4.0, D1 agonist -1.0, D1 potentiator 0.9, TRHR ag -0.1 and TRHR PAM -0.8.
CCC(=O)c1ccc(OCc2ccc(C#N)cc2)cc1 was read as D1 antagonist -36.8*, D1 agonist -0.5, D1 potentiator -2.5, TRHR ag 0.3 and TRHR PAM -6.4.
O=C1c2cccc3c(N4CCCCC4)ccc(c23)C(=O)N1c1ccccc1O was read as D1 antagonist -3.6, D1 agonist 203.6*, D1 potentiator 4.0, TRHR ag 95.7* and TRHR PAM 6.0.
For Cc1ccc2c(c1)N(C(=O)CCC(=O)NCCCN1CCOCC1)CC(C)O2 (stereo not drawn) the results were D1 antagonist 1.2, D1 agonist 0.8, D1 potentiator -12.8, TRHR ag 0.0 and TRHR PAM 0.5.
O=C(NCc1ccncc1)c1nc(-c2cccs2)no1 was read as D1 antagonist -11.7, D1 agonist 7.8, D1 potentiator 2.1, TRHR ag -0.1 and TRHR PAM -1.6.
For Cc1ccc(NS(=O)(=O)c2cc(C(=O)N3CCN(CCO)CC3)ccc2C)cc1 the results were D1 antagonist -24.4, D1 agonist -0.9, D1 potentiator 7.9, TRHR ag 0.3 and TRHR PAM 9.9.
CCCCCOc1ccc(C(=O)CCC(=O)N2CCCC2)cc1 was read as D1 antagonist -6.6, D1 agonist 36.2*, D1 potentiator -7.4, TRHR ag -0.5 and TRHR PAM -2.0.
Cc1ccc(NC(=O)c2c(NC(=O)C(F)(F)F)sc3c2CCCCC3)cc1 was read as D1 antagonist -42.1*, D1 agonist 31.8*, D1 potentiator -2.4, TRHR ag 1.9 and TRHR PAM 9.3.
`CCCc1cc(=O)[nH]c(SCC(=O)c2cc(C)n(-c3c(C)n(C)n(-c4ccccc4)c3=O)c2C)n1` gave D1 antagonist 8.3, D1 agonist 0.8, D1 potentiator -4.2, TRHR ag -0.8 and TRHR PAM -5.0.
Screening CCC(=O)c1ccc(OCC(=O)NCC2COc3ccccc3O2)cc1 (stereo not drawn) returned D1 antagonist -18.3, D1 agonist 1.8, D1 potentiator -2.2, TRHR ag -0.4 and TRHR PAM -6.4.
For COc1ccc(N(CC(=O)N/N=C/c2cccnc2)S(=O)(=O)c2ccc(C)cc2)cc1OC the results were D1 antagonist -52.2*, D1 agonist 2.8, D1 potentiator -4.9, TRHR ag 0.1 and TRHR PAM -3.4.
`C(=C\c1ccc2ccccc2n1)/c1ccccc1` gave D1 antagonist 42.4, D1 agonist 3.4, D1 potentiator 5.2, TRHR ag 0.9 and TRHR PAM -4.2.
O=C(Nc1ccc(-c2nc3ccccc3s2)cc1)c1cc(-n2cnnc2)ccc1Cl was read as D1 antagonist -41.7*, D1 agonist 7.4, D1 potentiator -12.7, TRHR ag 2.8 and TRHR PAM 0.1.
O=[N+]([O-])c1cnccc1Nc1ccccc1 was read as D1 antagonist 2.4, D1 agonist 2.1, D1 potentiator 4.9, TRHR ag -0.2 and TRHR PAM 2.2.
COCCCn1c(SCc2cccc(Cl)c2)nc2c(sc3ccccc32)c1=O was read as D1 antagonist 11.1, D1 agonist 6.9, D1 potentiator -0.1, TRHR ag 1.5 and TRHR PAM -3.6.
Screening CCOC(=O)CCSc1nc2c(c(C(F)(F)F)c1C#N)CCC2 returned D1 antagonist -37.9*, D1 agonist -1.0, D1 potentiator 3.6, TRHR ag -0.3 and TRHR PAM -4.1.
CCCCn1c(N)c(N(CCOC)C(=O)c2cccc(S(=O)(=O)N(CC)c3ccccc3)c2)c(=O)[nH]c1=O was read as D1 antagonist -15.4, D1 agonist 2.8, D1 potentiator 5.6, TRHR ag -0.1 and TRHR PAM -0.3.
For CN1CCN(S(=O)(=O)c2ccc(NCc3ccc4c(c3)OCO4)nc2)CC1 the results were D1 antagonist -32.9*, D1 agonist 0.4, D1 potentiator -5.2, TRHR ag 0.0 and TRHR PAM -0.7.
Cc1onc(-c2ccccc2)c1C(=O)NCc1ccc(Cl)cc1 was read as D1 antagonist -6.4, D1 agonist 2.3, D1 potentiator -3.5, TRHR ag -0.6 and TRHR PAM -7.7.
For Cc1c(C)n(C(=O)CN2CCC(C)CC2)c2ccccc12 the results were D1 antagonist -1.3, D1 agonist 12.6, D1 potentiator 0.6, TRHR ag 0.0 and TRHR PAM 35.2*.
Screening CC(C)NC(=O)NC(=O)CSc1ncccn1 returned D1 antagonist 7.3, D1 agonist -0.6, D1 potentiator -1.2, TRHR ag 0.4 and TRHR PAM -2.2.
For Cc1cc(=O)[nH]c(SCC(=O)N2CCN(c3ccccc3)CC2)n1 the results were D1 antagonist -4.5, D1 agonist 0.6, D1 potentiator -0.8, TRHR ag 0.0 and TRHR PAM -1.0.
`CC(Nc1ccc(F)cc1)=[N+](C)CCNS(=O)(=O)c1ccc(Cl)cc1` gave D1 antagonist -5.7, D1 agonist 3.4, D1 potentiator 0.0, TRHR ag 0.4 and TRHR PAM 3.1.
